Measured values taken from PubChem BioAssay AID1030 (National Center for Advancing Translational Sciences (NCATS), 2008).
In all, about 220,000 compounds went through this assay and about 16,000 (7.3%) were called active. Entries that show only a call come without a potency. Roughly 25% stayed inconclusive and do not appear here. This is one part of a sample in which actives are shown more often than they occur. Calls follow the shape of the dose curve; as a rule, active = well fitted inhibition curve with a large enough effect (not every such curve was filed as active); inconclusive = small, poorly fitted or top-dose-only effect, or another doubt; inactive = no such curve, though single readings can be large or run the other way.

molecular target: Aldehyde dehydrogenase 1A1 (Homo sapiens) (UniProt P00352); assay: qHTS Assay for Inhibitors of Aldehyde Dehydrogenase 1 (ALDH1A1); conditions: Purified ALDH1A1, NADH fluorescence, propionaldehyde substrate; series mostly up to 75.3 µM
Potency is read from the fitted curve at half-maximal effect.

Aldehyde dehydrogenase 1A1 (Homo sapiens), sequence (P00352 whole entry, looked up): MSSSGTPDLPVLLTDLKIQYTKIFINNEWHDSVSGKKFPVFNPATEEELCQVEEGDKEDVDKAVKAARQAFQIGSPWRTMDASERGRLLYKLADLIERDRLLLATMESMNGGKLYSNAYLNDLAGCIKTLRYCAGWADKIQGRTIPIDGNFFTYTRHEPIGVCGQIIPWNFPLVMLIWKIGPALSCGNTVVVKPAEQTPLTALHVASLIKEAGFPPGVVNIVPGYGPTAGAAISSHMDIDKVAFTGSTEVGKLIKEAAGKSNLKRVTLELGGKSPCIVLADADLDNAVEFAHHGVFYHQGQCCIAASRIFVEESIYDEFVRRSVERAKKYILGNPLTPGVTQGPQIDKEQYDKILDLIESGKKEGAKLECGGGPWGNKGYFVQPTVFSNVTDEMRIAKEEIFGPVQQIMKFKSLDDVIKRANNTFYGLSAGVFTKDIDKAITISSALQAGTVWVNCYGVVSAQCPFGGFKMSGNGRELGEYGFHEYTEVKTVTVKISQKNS

| Compound | Potency | activity, negative = inhibition |
| --- | --- | --- |
| COC(=O)c1cc2n(n1)CCCNC2=O | inactive |  |
| O=C(CSCc1ccc(Cl)cc1)N1CCCCC1 | 11.2 µM (active) |  |
| N#CC1=C(N)N(c2ccc(F)cc2)C(=O)C1 | 22.4 µM (active) |  |
| COC(=O)C1=C(C)N(C(C)c2ccccc2)C(=O)/C1=C\c1ccco1 (stereo not given) | inactive |  |
| Cc1cc(C)n(-c2nc(C(F)(F)F)nc3ccccc23)n1 | inactive |  |
| O=c1oc2ccccc2cc1-c1csc(Nc2ccc(O)cc2)n1 | inactive |  |
| Cc1ccc(CC2CC(=O)N(c3nc(C)cc(C)n3)C2=O)cc1 (stereo not given) | inactive |  |
| COc1ccc2[nH]cc(CCNc3ncnc4ccc(-c5ccccc5CN(C)C)cc34)c2c1 | inactive |  |
| Cc1cccc(N2C(=O)SC(SC(=Nc3ccccc3)Nc3ccccc3)C2=O)c1 (stereo not given) | 15.8 µM (active) |  |
| COc1cccc(OCC(O)CN2CCN(CCO)CC2)c1 (stereo not given) | inactive |  |
| O=C(Nc1ccccc1Cl)/C(Cl)=C(\Cl)S(=O)c1ccccc1 (stereo not given) | 10 µM (active) |  |
| COc1cccc(OC)c1C(=O)OCC(=O)/C(C#N)=C(\C)N | inactive |  |
| Cc1ccc(NC(=S)NC2CCCC2)cc1 | inactive |  |
| N#CC1=C(N)OC2=C(C(=O)CCC2)C1C1CC=CCC1 (stereo not given) | 10 µM (active) |  |
| CCc1ccc(NC(=O)Nc2ccncc2)cc1 | inactive |  |
| COc1ccccc1CC(=O)Nc1ccc(F)cc1F | inactive |  |
| O=c1c2cc3c(=O)n(CC4CCCO4)c(=O)c3cc2c(=O)n1CC1CCCO1 (stereo not given) | 0.316 µM (active) |  |
| NC(=O)c1ccc(CN2CCC(Cc3ccccc3)CC2)cc1 | inactive |  |
| C/C(CCc1ccccc1)=N\NC(=O)c1ccc(CN2CCOCC2)cc1 | 25.1 µM (active) |  |
| CC(/C=N/NC(=O)c1ccncc1)=C\c1ccco1 | inactive |  |
| CC(C)(C)c1cc(C(=O)N/N=C/c2ccc([N+](=O)[O-])s2)n[nH]1 | inactive |  |
| CCOc1ccc(NS(=O)(=O)c2ccc(OCC(=O)NCCCOC)cc2)cc1 | inactive |  |
| Cc1ccc(N2C(=O)CC(Sc3ncn[nH]3)C2=O)cc1 (stereo not given) | 11.2 µM (active) |  |
| CCOC(=O)Cn1c(=O)oc2cc(S(=O)(=O)N(C)Cc3ccco3)ccc21 | 15 µM (active) |  |
| N#Cc1c2c(c(-c3ccccc3)[nH]c1=O)CCCC2 | inactive |  |
| COCCNC(=S)N1CCC(NC(=O)C23CC4CC(CC(C4)C2)C3)CC1 | inactive |  |
| CNC(=O)CSc1nnnn1-c1ccc(C)cc1C | inactive |  |

| Compound | Potency | activity, negative = inhibition |
| --- | --- | --- |
| S=c1[nH]nc(-c2ccccc2)n1/N=C/c1c[nH]c2ccccc12 | inactive |  |
| O=C(Nc1cccc(OCC(=O)N2CCOCC2)c1)C1CCCCC1 | inactive |  |
| Cc1cc([N+](=O)[O-])c(-c2ccc(/C=N/n3cnnc3)o2)cc1Cl | inactive |  |
| Cc1nnc(SCC(=O)N2CCN(c3ccccc3)CC2)n1-c1ccccc1 | inactive |  |
| O=C(CCc1ccccc1)Nc1ncc([N+](=O)[O-])s1 | inactive |  |
| COc1ccc(Cl)cc1C(=O)NNC(=S)NC1CCCC1 | inactive |  |
| O=C(N/C(=C\c1ccc(F)cc1)C(=O)N1CCCCCC1)c1ccccc1 | inactive |  |
| O=C(O)c1ccc(NS(=O)(=O)c2ccc3c(c2)C(=O)c2cc(S(=O)(=O)Nc4ccc(C(=O)O)cc4)ccc2-3)cc1 | inactive |  |
| C=CCO/N=C/C1=C(O)C(C(=O)OC)C(C)(C)CC1=O (stereo not given) | inactive |  |
| CCOC(=O)C1(S(=O)(=O)c2ccccc2)CCN(Cc2ccccc2)CC1 | inactive |  |
| CCc1cc(CNC(=O)CC2C(=O)NCCN2CC2CCCCC2)on1 (stereo not given) | inactive |  |
| CCOC(=O)C1(Cc2cccc(OC)c2)CCCN(S(=O)(=O)c2cccnc2)C1 (stereo not given) | inactive |  |
| COc1ccc(NC(=O)Cn2c(-c3ccc(OC)cc3)cn(-c3ccc(C)cc3)c2=O)cc1 | 15.8 µM (active) |  |
| CCN1C(=O)N[C@@H](CCc2ccccc2)C(C(=O)OC)=C1C |  | 5.7% [at 13.5 µM] (inactive) |
| O=C(Nc1ccc(Br)cn1)c1ccc([N+](=O)[O-])cc1Cl | inactive |  |
| CCOC(=O)CSC1=N/C(=C/c2ccc(-n3cncn3)cc2)C(=O)N1C(C)=O | inactive |  |
| COc1ccc(C=Nc2cccc3ncccc23)cc1 | 17.8 µM (active) |  |
| CCc1c(C)nc2c(OC)cccc2c1Cl | inactive |  |
| O=C(NCc1ccco1)c1ccc(Cn2c(=O)c3sccc3n(Cc3ccc(F)cc3)c2=O)cc1 | inactive |  |
| Nc1nc(SCc2ccccc2Cl)n[nH]1 | inactive |  |
| C/C=C/c1ccc(OCCOc2ccc(C=O)cc2OC)c(OC)c1 | inactive |  |
| Brc1ccc2ncnc(NCc3cccnc3)c2c1 | inactive |  |
| Cc1onc(-c2ccccc2)c1C(=O)N=C(N)c1ccc(Cl)cc1 | inactive |  |
| Cc1cc(C)n(CC(=O)Nc2ccc([N+](=O)[O-])cc2)n1 | inactive |  |
| Cc1ccnc2nc(C(=O)OCC(=O)N(CC(C)C)CC(C)C)nn12 | inactive |  |
| COc1ccc(NC(=O)CN(C)CC(=O)Nc2cccc(C(F)(F)F)c2)cc1 | inactive |  |
| COC(=O)c1ccc(-c2noc(CN(Cc3ccccn3)CC3CCCO3)n2)cc1 (stereo not given) | inactive |  |

| Compound | Potency | activity, negative = inhibition |
| --- | --- | --- |
| CCCCNC(=O)CSc1nc2n[nH]c(C)c2c(=N)n1-c1cccc(Cl)c1C | inactive |  |
| COCCNS(=O)(=O)c1cc(Br)ccc1OC | inactive |  |
| O=C(CN1C(=O)/C(=C/c2ccccc2F)Sc2ccccc21)NCc1cccnc1 | 20 µM (active) |  |
| CCCCC(=O)NCc1ccc(F)cc1 | inactive |  |
| COC(=O)c1sccc1NC(=O)CCC1CCCC1 | inactive |  |
| CCOC(=O)C1=C(O)CSC1=Nc1cccc(Cl)c1 | inactive |  |
| COc1ccc(C)cc1NC(=O)CCS(=O)(=O)c1cccc2nonc12 | inactive |  |
| CCc1nnc(NC(=O)c2cccs2)s1 | inactive |  |
| OCCC1CN(Cc2cccc(OC3CCCC3)c2)CCN1Cc1ccsc1 (stereo not given) | inactive |  |
| NC(=O)Nc1ccccc1C(=O)NCCc1ccccc1 | inactive |  |
| CCOc1ccc(C(=O)Nc2cccc(SC)c2)cc1 | inactive |  |
| Nc1ccccc1N | inactive |  |
| COc1cc(Cl)c(S(=O)(=O)n2cnc(C)c2)cc1Cl | inactive |  |
| CC(C)(C)OC(=O)NCCCCC1=CC2=CC(=O)C(C)(OC(=O)c3cccs3)C(=O)C2=CO1 (stereo not given) | inactive |  |
| Cc1cc2ccccc2n1CCC(=O)O | inactive |  |
| O=C1CSC(=S)N1/N=C/c1ccc(O)c([N+](=O)[O-])c1 | 1.26 µM (active) |  |
| COc1ccc(-c2nc3cc([N+](=O)[O-])ccc3o2)cc1OC | inactive |  |
| Cc1ccc(C(=O)C(=S)N2CCOCC2)cc1 | inactive |  |
| Cc1noc(C)c1COc1cccc(C(=O)Nc2cccnc2)c1 | inactive |  |
| CNc1nnc(-c2ccco2)s1 | inactive |  |
| Cc1ccnc(SCCn2c(Br)nc3c2c(=O)[nH]c(=O)n3C)n1 | inactive |  |
| Cc1cc(C)c2cc(CN(Cc3cccs3)Cc3nnnn3CC3CCCO3)c(=O)[nH]c2c1 (stereo not given) | 11.2 µM (active) |  |
| CC(CC(=O)O)CC(=O)NNC(=O)c1cccc(Br)c1 (stereo not given) | inactive |  |
| CCOc1ccc(C(C)=O)cc1COC(=O)c1cnc(Cl)c(Cl)c1 | 0.708 µM (active) |  |
| CC(C)Oc1ccc(CC(=O)NNC(=S)Nc2ccc(Br)cc2)cc1 | 10 µM (active) |  |
| Cc1ccccc1/[N+]([O-])=C/c1ccncc1 | 3.98 µM (active) |  |
| CC(=O)Nc1ccc(S(=O)(=O)Nc2ccc(N3CCOCC3)c(F)c2)cc1 | inactive |  |

| Compound | Potency | activity, negative = inhibition |
| --- | --- | --- |
| CCC(CC)C(=O)Nc1ccc(S(=O)(=O)Nc2nccs2)cc1 | inactive |  |
| COc1cc2c(cc1OC)CC1(CCCCC1)N=C2 | inactive |  |
| COc1cccc(NC(=O)c2ccc(Cn3cc([N+](=O)[O-])cn3)o2)c1 | 14.1 µM (active) |  |
| Cc1ccc(NC(=O)c2cccnc2C(=O)Nc2ccc(C)cc2)cc1 | inactive |  |
| C[C@@H](Nc1nc(-c2ccccc2)nc2c1oc1ccccc12)C(=O)O | 7.08 µM (active) |  |
| CCOCCCNC(=O)C(NC(=O)Cc1c[nH]c2ccccc12)c1ccc(OC)cc1 (stereo not given) | inactive |  |
| CCC(C)(C)NC(=O)/C=C/c1cc(OC)c(OC)c(S(=O)(=O)N2CCc3ccccc32)c1 | inactive |  |
| O=C1c2ccccc2C(Nc2ccc3c(c2)OCCO3)N1Cc1ccco1 (stereo not given) | 7.08 µM (active) |  |
| O=C(Nc1cccnc1)c1ccc(Cl)cc1[N+](=O)[O-] | inactive |  |
| C/C(=N\NC(=O)OC(C)(C)C)c1ccc[nH]1 | inactive |  |
| CN1CCC(OC(=O)COc2ccc(Cl)cc2Cl)CC1 | inactive |  |
| CCOC(=O)CN1CCC(c2ccccc2)CC1 | inactive |  |
| Cn1c(=O)c2cc(S(=O)(=O)NCCC(=O)Nc3ccc(F)cc3F)ccc2n(C)c1=O | inactive |  |
| O=C(NNC(=O)c1ccc(Cl)cc1Cl)c1cccs1 | inactive |  |
| COc1ccc(OCc2cn3c(C)cc(C)nc3n2)cc1 | inactive |  |
| CC(Oc1cccc(NC(=O)c2cccs2)c1)C(=O)c1ccccc1 (stereo not given) | inactive |  |
| COC(=O)C1=C(C)N(C)C(=S)NC1c1ccccc1 (stereo not given) | inactive |  |
| COc1ccc(CCN(C)CCN2C(=O)c3ccccc3C2=O)cc1OC | inactive |  |
| CSc1ccc(/C=N/N2CCN(Cc3ccccc3Cl)CC2)cc1 | inactive |  |
| CC(=O)Nc1ccc(CN2CCN(Cc3ccc(F)c(F)c3)C(CCO)C2)cc1 (stereo not given) | inactive |  |
| CSCCC(NC(=O)c1ccc(=O)n(C)n1)c1nc2ccccc2[nH]1 (stereo not given) | inactive |  |
| CCNC(=O)N1c2ccccc2Sc2ccccc21 | inactive |  |
| C=CCn1c(SCC(=O)/C(C#N)=C(\C)N)nc2sc(C)c(C)c2c1=O | inactive |  |
| Cc1cc(C)cc(NC(=S)NCCCN2CCOCC2)c1 | inactive |  |
